Test results published in PubChem BioAssay (NCATS).
Inconclusive results are not listed. Calls of active or inactive are those of the source. Unless noted, calls follow the shape of the full dose curve.

Experiments:
[1] = biological target: Bile acid receptor (Homo sapiens) (UniProt Q96RI1); assay: qHTS assay for small molecule agonists of farnesoid X receptor signaling (AID 588527); conditions: HEK293T FXR-UAS-bla, beta-lactamase ratio, 16 h; activation: active compounds read high;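 also: series mostly up to about 77 µM; 0% = vehicle basal and 100% = reference agonist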
Sequence of Bile acid receptor (Homo sapiens) (Q96RI1 whole entry, looked up): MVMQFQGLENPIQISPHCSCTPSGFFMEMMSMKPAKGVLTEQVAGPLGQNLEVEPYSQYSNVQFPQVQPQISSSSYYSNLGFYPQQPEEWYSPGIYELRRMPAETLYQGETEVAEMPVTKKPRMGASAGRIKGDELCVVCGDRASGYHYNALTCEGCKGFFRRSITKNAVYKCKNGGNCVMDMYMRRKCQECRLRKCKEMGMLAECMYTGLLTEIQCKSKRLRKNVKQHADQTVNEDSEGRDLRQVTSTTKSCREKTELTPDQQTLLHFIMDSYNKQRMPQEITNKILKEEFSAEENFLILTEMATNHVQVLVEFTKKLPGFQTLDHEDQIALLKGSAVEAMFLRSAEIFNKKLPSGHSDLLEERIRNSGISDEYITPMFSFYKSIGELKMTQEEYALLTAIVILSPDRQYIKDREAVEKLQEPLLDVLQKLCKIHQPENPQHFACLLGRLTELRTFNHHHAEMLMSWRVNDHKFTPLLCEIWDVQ
Outline: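 FXR-UAS-bla HEK293T, 10% dialyzed FBS; cpds up to 92 uM titration, 16 h 37 C; CCF4 dye 2 h RT; fluorescence. Normalized to chenodeoxycholic acid 100 uM (100%) and DMSO (0%); Hill fit gives EC50, efficacy.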

[2] = biological target: Peroxisome proliferator-activated receptor delta (Homo sapiens) (UniProt Q03181); assay: qHTS assay for small molecule agonists of peroxisome proliferator-activated receptor delta signaling (AID 588534);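 also: 0% = DMSO basal wells and 100% = positive control agonist at 10 µM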
Sequence of Peroxisome proliferator-activated receptor delta (Homo sapiens) (Q03181 whole entry, looked up): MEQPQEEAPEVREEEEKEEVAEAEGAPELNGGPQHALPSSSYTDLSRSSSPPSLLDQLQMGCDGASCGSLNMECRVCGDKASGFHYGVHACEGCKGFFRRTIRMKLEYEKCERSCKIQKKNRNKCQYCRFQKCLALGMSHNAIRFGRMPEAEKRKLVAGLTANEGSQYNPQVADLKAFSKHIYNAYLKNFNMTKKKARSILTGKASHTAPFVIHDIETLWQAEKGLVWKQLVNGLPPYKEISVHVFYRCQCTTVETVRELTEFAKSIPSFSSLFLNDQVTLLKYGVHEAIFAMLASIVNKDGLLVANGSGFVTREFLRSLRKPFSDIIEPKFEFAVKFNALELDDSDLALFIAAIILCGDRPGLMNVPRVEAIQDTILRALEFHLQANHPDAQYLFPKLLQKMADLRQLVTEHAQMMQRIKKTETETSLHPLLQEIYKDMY
Outline: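 Cells carrying a PPAR-delta beta-lactamase reporter were treated with compounds for 18 h at 37 °C in agonist mode. CCF4 fluorescence was read after 2 h; EC50 and efficacy from Hill fits.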

[3] = qHTS for Inhibitors of the Functional Ribonucleoprotein Complex (vRNP) of Lassa (LASV) Arenavirus: LASV Primary Screen - GLuc reporter signal (AID 1347082; calls by dose curve; tested in HEK293 reporter line; also: series mostly up to about 57 µM; % is scaled to controls: 0 for no effect and ±100 for the full control effect; nearly all actives have a fitted effect of over 60% in size)
[4] = qHTS for Inhibitors of the Functional Ribonucleoprotein Complex (vRNP) of Lassa (LASV) Arenavirus: Viability assay - alamar blue signal for LASV Primary Screen (AID 1347083; calls by dose curve; tested in HEK293 reporter line; also: series mostly up to about 57 µM; % is scaled to controls: 0 for no effect and ±100 for the full control effect; nearly all actives have a fitted effect of over 80% in size)
[5] = qHTS for Inhibitors of the Functional Ribonucleoprotein Complex (vRNP) of Lymphocytic Choriomeningitis Arenaviruses (LCMV): Viability assay - alamar blue signal for LCMV Primary Screen (AID 1347085; calls by dose curve; tested in HEK293 reporter line; also: series mostly up to about 57 µM; % is scaled to controls: 0 for no effect and ±100 for the full control effect; nearly all actives have a fitted effect of over 80% in size)
[6] = biological target: Nucleoprotein (Lymphocytic choriomeningitis virus (strain Armstrong)) (UniProt P09992); assay: qHTS for Inhibitors of the Functional Ribonucleoprotein Complex (vRNP) of Lymphocytic Choriomeningitis Arenaviruses (LCMV): LCMV Primary Screen - GLuc reporter signal (AID 1347086); also: series mostly up to about 57 µM; % is scaled to controls: 0 for no effect and ±100 for the full control effect; nearly all actives have a fitted effect of over 70% in size
Sequence of Nucleoprotein (Lymphocytic choriomeningitis virus (strain Armstrong)) (P09992 whole entry, looked up): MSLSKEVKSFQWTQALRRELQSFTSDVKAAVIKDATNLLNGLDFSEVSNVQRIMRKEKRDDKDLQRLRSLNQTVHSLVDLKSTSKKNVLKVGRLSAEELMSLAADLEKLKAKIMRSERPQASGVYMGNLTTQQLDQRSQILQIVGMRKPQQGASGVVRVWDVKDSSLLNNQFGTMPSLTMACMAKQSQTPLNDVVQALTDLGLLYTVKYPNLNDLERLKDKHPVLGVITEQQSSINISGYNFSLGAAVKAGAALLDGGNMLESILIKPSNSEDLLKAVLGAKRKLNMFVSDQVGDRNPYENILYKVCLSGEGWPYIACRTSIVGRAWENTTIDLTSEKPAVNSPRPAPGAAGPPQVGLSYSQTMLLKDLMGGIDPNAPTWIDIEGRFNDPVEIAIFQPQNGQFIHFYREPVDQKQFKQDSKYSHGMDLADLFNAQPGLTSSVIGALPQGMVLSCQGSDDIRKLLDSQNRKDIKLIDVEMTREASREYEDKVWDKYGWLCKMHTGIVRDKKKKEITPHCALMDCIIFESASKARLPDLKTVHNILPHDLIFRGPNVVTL

[7] = biological target: Cytochrome P450 3A4 (Homo sapiens) (UniProt P08684); assay: qHTS Assay for Activators of Cytochrome P450 3A4 (AID 885; active = well fitted curve in the direction sought with a large enough effect; an effect the other way counts as inactive or inconclusive; also: nearly all actives have a fitted effect of over 65% in size)
Sequence of Cytochrome P450 3A4 (Homo sapiens) (P08684 whole entry, looked up): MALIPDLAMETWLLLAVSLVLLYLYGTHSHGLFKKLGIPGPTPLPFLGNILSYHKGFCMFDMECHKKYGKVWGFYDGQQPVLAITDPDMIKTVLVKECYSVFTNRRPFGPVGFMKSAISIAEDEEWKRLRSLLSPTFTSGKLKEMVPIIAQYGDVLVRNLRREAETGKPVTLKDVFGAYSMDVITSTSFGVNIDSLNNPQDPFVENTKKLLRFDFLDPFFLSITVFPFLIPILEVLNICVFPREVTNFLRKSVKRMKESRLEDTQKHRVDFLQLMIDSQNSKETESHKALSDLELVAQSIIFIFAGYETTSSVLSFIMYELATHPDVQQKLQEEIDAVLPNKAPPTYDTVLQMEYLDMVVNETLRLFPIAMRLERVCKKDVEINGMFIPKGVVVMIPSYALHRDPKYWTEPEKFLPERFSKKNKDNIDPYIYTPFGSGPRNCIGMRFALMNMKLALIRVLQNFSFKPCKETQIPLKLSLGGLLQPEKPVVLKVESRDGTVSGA
Outline: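 20nM CYP3A4 + 25uM Luciferin-PPXE (=KM), 200mM KPO4; cpd 10 min RT; NADPH regen, 60 min RT; stop w/ detection buffer, 20 min; luminescence. Normalized to 57 uM ketoconazole.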

[8] = Confirmation and Secondary Assay for Modulators of Hemoglobin Beta Chain Splicing at IVS2 705 locus (AID 930; active = well fitted curve in the direction sought with a large enough effect; an effect the other way counts as inactive or inconclusive;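 also: HeLa cells stably expressing the EGFP-705 splicing reporter; GFP fluorescence per well restored by corrected splicing of the IVS2-705 intron in EGFP; series mostly up to about 46 µM; % of control where 0% means no effect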)
Outline: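 First, HeLa EGFP-705 cells are seeded at 500/well in Optimem with 2% FCS and left overnight. Next, compound or DMSO is added for 2 days. Finally wells are laser-scanned and total peak GFP intensity scored.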

[9] = biological target: Ubiquitin carboxyl-terminal hydrolase 1 (Homo sapiens) (UniProt O94782); assay: Inhibitors of USP1/UAF1: Pilot qHTS (AID 504865; active = well fitted curve in the direction sought with a large enough effect; an effect the other way counts as inactive or inconclusive;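 also: rhodamine fluorescence freed from ubiquitin-rhodamine substrate followed over time; top concentration of the series differs between compounds; % is scaled to controls: 0 for no effect and ±100 for the full control effect; nearly all actives have a fitted effect of over 35% in size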)
Sequence of Ubiquitin carboxyl-terminal hydrolase 1 (Homo sapiens) (O94782 whole entry, looked up): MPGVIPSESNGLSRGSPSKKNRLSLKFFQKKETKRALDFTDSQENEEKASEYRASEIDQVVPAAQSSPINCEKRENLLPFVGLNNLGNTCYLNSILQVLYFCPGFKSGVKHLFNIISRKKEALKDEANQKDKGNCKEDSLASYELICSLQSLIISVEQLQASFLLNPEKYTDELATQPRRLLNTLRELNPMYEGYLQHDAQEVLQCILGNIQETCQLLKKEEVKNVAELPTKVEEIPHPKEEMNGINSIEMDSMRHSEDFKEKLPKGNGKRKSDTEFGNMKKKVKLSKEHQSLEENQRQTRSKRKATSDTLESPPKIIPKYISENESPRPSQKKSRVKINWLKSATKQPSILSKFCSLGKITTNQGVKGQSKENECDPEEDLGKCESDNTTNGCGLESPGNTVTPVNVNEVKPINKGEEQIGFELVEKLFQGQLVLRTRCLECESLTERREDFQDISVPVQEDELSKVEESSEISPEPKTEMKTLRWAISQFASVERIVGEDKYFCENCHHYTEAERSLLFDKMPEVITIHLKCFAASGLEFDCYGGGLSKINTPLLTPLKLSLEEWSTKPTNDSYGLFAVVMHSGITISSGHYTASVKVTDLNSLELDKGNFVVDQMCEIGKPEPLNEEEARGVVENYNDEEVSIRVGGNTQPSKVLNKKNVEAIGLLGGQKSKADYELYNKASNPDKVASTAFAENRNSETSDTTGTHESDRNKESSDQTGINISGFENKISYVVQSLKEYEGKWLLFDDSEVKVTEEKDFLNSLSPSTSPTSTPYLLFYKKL
Outline: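 Enzyme-free wells gave the negative control, while test wells held 1nM USP1/UAF1 preincubated with compound for 15 min at room temperature. Ub-Rho at 150nM final started the reaction, and fluorescence at 480/540 nm was recorded kinetically.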

[10] = biological target: Alpha-galactosidase (Coffea arabica) (UniProt Q42656); assay: Counterscreen for Glucocerebrosidase Inhibitors: qHTS Assay for Coffee Bean alpha-Galactosidase at pH 4.5 (AID 957; active = well fitted curve in the direction sought with a large enough effect; an effect the other way counts as inactive or inconclusive;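 also: series mostly up to about 77 µM; plate controls were enzyme alone for no effect and no enzyme for full effect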)
Sequence of Alpha-galactosidase (Coffea arabica) (Q42656 whole entry, looked up): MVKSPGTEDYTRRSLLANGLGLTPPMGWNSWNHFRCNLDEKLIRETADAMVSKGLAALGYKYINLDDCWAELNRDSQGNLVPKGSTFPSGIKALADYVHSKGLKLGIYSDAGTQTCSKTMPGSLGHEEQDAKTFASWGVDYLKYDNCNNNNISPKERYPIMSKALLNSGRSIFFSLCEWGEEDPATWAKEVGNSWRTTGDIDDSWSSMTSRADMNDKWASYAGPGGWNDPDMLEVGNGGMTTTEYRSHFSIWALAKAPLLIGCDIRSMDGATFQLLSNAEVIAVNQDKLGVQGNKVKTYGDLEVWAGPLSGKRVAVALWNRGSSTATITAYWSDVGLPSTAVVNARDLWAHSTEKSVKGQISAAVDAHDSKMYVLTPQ
Outline: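 Coffee bean enzyme (2 nM) with 80 uM 4-methylumbelliferyl alpha-D-galactopyranoside in 50 mM citric acid, 0.005% Tween-20, pH 4.5, 20 min at room temperature; compounds 0.7 nM–77 uM. Stopped at pH 10, fluorescence 365/440 nm; AC50 from Hill fits.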

[11] = biological target: Alpha-galactosidase (Coffea arabica) (UniProt Q42656); assay: Counterscreen for Glucocerebrosidase Inhibitors: qHTS Assay for Coffee Bean alpha-Galactosidase at pH 5.9 (AID 998; active = well fitted curve in the direction sought with a large enough effect; an effect the other way counts as inactive or inconclusive;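 also: plate controls were uninhibited enzyme for no effect and no-enzyme basal signal for full effect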)
Outline: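 Compounds were titrated from 0.7 nM to 77 uM against green coffee bean alpha-galactosidase (2 nM) using 80 uM fluorogenic 4-methylumbelliferyl substrate. After 20 min at room temperature, reactions were stopped at pH 10 and read by fluorescence.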

[12] = Inducers of the Endoplasmic Reticulum Stress Response (ERSR) in human glioma: Validation (AID 504836; active = well fitted curve in the direction sought with a large enough effect; an effect the other way counts as inactive or inconclusive; also: 0% is about no effect)
Outline: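 ERSR induction read as luciferase luminescence (Bright-Glo, 10 min at room temperature) in stably transfected human U87-MG glioma cells exposed to compounds for 16 h, using GRP78 as sensor.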

[13] = biological target: Cytochrome P450 3A4 (Homo sapiens) (UniProt P08684); assay: qHTS Assay for Inhibitors and Substrates of Cytochrome P450 3A4 (AID 884; active = well fitted curve in the direction sought with a large enough effect; an effect the other way counts as inactive or inconclusive; also: series mostly up to about 57 µM; % is scaled to controls: 0 for no effect and ±100 for the full control effect; nearly all actives have a fitted effect of over 50% in size)
Outline: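 20 nM human CYP3A4 with 25 uM Luciferin-PPXE (at KM) in 200 mM KPO4, preincubated 10 min with compound; NADPH regeneration started a 60 min RT reaction. Luciferin detected by luminescence, normalized to 57 uM ketoconazole as full inhibition.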

[14] = biological target: DNA dC->dU-editing enzyme APOBEC-3G (Homo sapiens) (UniProt Q9HC16); assay: qHTS for inhibitors of Vif-A3G interactions: Validation (AID 588379; active = well fitted curve in the direction sought with a large enough effect; an effect the other way counts as inactive or inconclusive; also: 0% is about no effect)
Sequence of DNA dC->dU-editing enzyme APOBEC-3G (Homo sapiens) (Q9HC16 whole entry, looked up): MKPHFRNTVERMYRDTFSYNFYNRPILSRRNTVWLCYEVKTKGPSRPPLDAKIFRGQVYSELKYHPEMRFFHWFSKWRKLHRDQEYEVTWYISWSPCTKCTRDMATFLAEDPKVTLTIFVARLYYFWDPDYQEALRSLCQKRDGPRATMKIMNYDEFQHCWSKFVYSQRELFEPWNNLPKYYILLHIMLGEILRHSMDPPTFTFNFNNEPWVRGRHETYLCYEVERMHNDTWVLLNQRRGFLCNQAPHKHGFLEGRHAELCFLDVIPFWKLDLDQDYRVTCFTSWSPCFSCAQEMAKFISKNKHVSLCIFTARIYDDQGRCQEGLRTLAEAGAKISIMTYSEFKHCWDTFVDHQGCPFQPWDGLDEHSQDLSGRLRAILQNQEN
Outline: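 HeLa cells stably expressing Vif and A3G-eYFP, 700 cells/well, incubated overnight at 37 deg C, then exposed to compound overnight at 37 deg C. Inhibition of Vif-mediated degradation read as increased yellow fluorescence (Ex 488/Em 500-530) by laser-scanning cytometry.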

CCCCCCCCCCCCCCCCCC(N)=O
inactive: activation [1] 1.8% | Potency [2] | Potency [3] | Potency [4] | Potency [5] | Potency [6]

C=CCSSCC=C
inactive: Potency [7] | outcome [8] | Potency [9] | Potency [3] | Potency [4] | Potency [5] | Potency [6]

O=C(O)c1cc(O)c2ccccc2c1O
inactive: activation [1] 1.64% | Potency [2] | Potency [3] | Potency [4] | Potency [5] | Potency [6]

CC[C@@H]1Cc2cc(O)ccc2C2=C1c1ccc(O)cc1C[C@H]2CC
inactive: outcome [10] | outcome [11] | outcome [12] | Potency [3] | Potency [4] | Potency [5] | Potency [6]

O=c1c2ccccc2nc2n1CCc1c-2[nH]c2ccccc12
inactive: outcome [10] | outcome [11] | outcome [12] | Potency [3] | Potency [4] | Potency [5] | Potency [6]

O=CN1CCCCC1C1CC[C@H]2CCCCN2C1 (some centres undefined)
inactive: Potency [13] | Potency [14] | Potency [3] | Potency [4] | Potency [5] | Potency [6]
